Assay results from PubChem BioAssay (EPA / NIEHS).
Calls of active or inactive are those of the source. How the source made its calls: active means hit-call score of the fitted dose curve at least 0.9, where 1 is the maximum; inactive means score below 0.9.

Columns and labels:
Conditions in all cases: actives raise or lower the signal
[1] = CEETOX_H295R_OHPREG_noMTC: CeeTox H295R High-throughput Steroidogenesis Assay for OH-Pregnenolone (OHPREG), maximum tolerated concentration (MTC) filtered results only (AID 2283912)
How it was run: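 H295R human adrenal cells, forskolin-prestimulated (10 uM, 48 h), then exposed to test chemical in 0.1% DMSO for 48 h. 17alpha-hydroxypregnenolone in medium measured by HPLC-MS/MS after MTBE extraction; bidirectional fit versus DMSO, concentrations not MTC-filtered.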

[2] = CEETOX_H295R_OHPROG_noMTC: CeeTox H295R High-throughput Steroidogenesis Assay for OH-Progesterone (OHPROG), maximum tolerated concentration (MTC) filtered results only (AID 2283914)
How it was run: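 H295R human adrenal cells prestimulated 48 h with 10 uM forskolin, then exposed 48 h to test chemical (0.1% DMSO final). Medium 17alpha-hydroxyprogesterone extracted with MTBE, quantified by HPLC-MS/MS; bidirectional fit versus DMSO, concentrations not MTC-filtered.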

[3] = CEETOX_H295R_CORTISOL_noMTC: CeeTox H295R High-throughput Steroidogenesis Assay for Cortisol, maximum tolerated concentration (MTC) filtered results only (AID 2283916)
How it was run: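 H295R adrenal cells were pre-stimulated 48 h with 10 uM forskolin, then exposed 48 h to test chemical in 0.1% DMSO. Medium cortisol was measured by MTBE extraction and HPLC-MS/MS; bidirectional fit versus DMSO, concentrations not MTC-filtered.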

[4] = CEETOX_H295R_CORTIC_noMTC: CeeTox H295R High-throughput Steroidogenesis Assay for Corticosterone (CORTIC), maximum tolerated concentration (MTC) filtered results only (AID 2283917)
How it was run: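 H295R, 10 uM forskolin prestim 48 h → test chem (0.1% DMSO final) 48 h → media MTBE extraction → HPLC-MS/MS corticosterone. Bidirectional fit vs DMSO baseline; no MTT-based MTC filtering.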

[5] = CEETOX_H295R_DOC_noMTC: CeeTox H295R High-throughput Steroidogenesis Assay for DOC, maximum tolerated concentration (MTC) filtered results only (AID 2283918)
How it was run: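 H295R cells prestimulated 48 h with 10 uM forskolin, then exposed 48 h to test chemical (0.1% DMSO final). Medium 11-deoxycorticosterone extracted with MTBE, quantified by HPLC-MS/MS; bidirectional fit versus DMSO, concentrations not MTC-filtered.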

[6] = CEETOX_H295R_ANDR_noMTC: CeeTox H295R High-throughput Steroidogenesis Assay for Androstenedione (ANDR), maximum tolerated concentration (MTC) filtered results only (AID 2283915)
Procedure: CEETOX_H295R is a cell-based, multiplexed-readout assay that uses H295R, a human adrenal gland cell line, with measurements taken at 48 hours after chemical dosing in a 96-well plate.CEETOX_H295R_ANDR_noMTC is one of 12 assay component(s) measured or calculated from the CEETOX_H295R assay (11 hormones and 1 viability assay). It is designed to make measurements of hormone induction, a form of inducible reporter, as detected with absorbance signals by HPLC-MS-MS technology. The concentrations for these components have not been pre-filtered for the maximum tolerated concentration (MTC) based on the MTT assay (_noMTC).Data from the assay component CEETOX_H295R_ANDR_noMTC was analyzed into 1 assay endpoint. This assay endpoint, CEETOX_H295R_ANDR_noMTC, was analyzed with bidirectional fitting relative to DMSO as the negative control and baseline of activity. […]
Cell culture and media preparation procedures were conducted in accordance with OECD Test No. 456 guidelines, with minor modifications. […] For steroid quantification, media samples were shipped to OpAns, LLC (Durham, NC) on dry ice, and samples were thawed to room temperature prior to liquid-liquid extraction. […] Steroid hormones were separated by HPLC, eluted using a reverse phase C18 gradient with electrospray positive ionization, followed by quantification by tandem mass spectrometry (MS/MS). […]

[7] = CEETOX_H295R_PROG_noMTC: CeeTox H295R High-throughput Steroidogenesis Assay for Progesterone (PROG), maximum tolerated concentration (MTC) filtered results only (AID 2283920)
How it was run: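 H295R human adrenal cells were prestimulated 48 h with 10 uM forskolin, then exposed 48 h to test chemical (0.1% DMSO final). Progesterone in medium was quantified by HPLC-MS/MS; bidirectional fitting versus DMSO, concentrations not MTC-filtered.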

[8] = CEETOX_H295R_TESTO_noMTC: CeeTox H295R High-throughput Steroidogenesis Assay for Testosterone (TESTO), maximum tolerated concentration (MTC) filtered results only (AID 2283924)
How it was run: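 H295R cells prestimulated 48 h with 10 uM forskolin, then exposed 48 h to chemicals in 0.1% DMSO final. Testosterone in medium quantified by MTBE extraction and HPLC-MS/MS; bidirectional fit versus DMSO, concentrations […] filtered by MTT-based maximum tolerated concentration.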

[9] = CEETOX_H295R_ESTRADIOL_noMTC: CeeTox H295R High-throughput Steroidogenesis Assay for Estradiol, maximum tolerated concentration (MTC) filtered results only (AID 2283919)
How it was run: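 H295R human adrenal cells pre-stimulated 48 h with 10 uM forskolin, then exposed 48 h to chemical (0.1% DMSO final). Estradiol in medium measured by HPLC-MS/MS after MTBE extraction and dansyl derivatization; bidirectional fit versus DMSO, concentrations not MTT-filtered.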

[10] = CEETOX_H295R_ESTRONE_noMTC: CeeTox H295R High-throughput Steroidogenesis Assay for Estrone, maximum tolerated concentration (MTC) filtered results only (AID 2283921)
How it was run: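 H295R cells prestimulated 48 h with 10 uM forskolin, then exposed 48 h to chemical in 0.1% DMSO; medium estrone measured by HPLC-MS/MS after MTBE extraction and dansyl derivatization, fitted bidirectionally versus DMSO without MTT-based MTC filtering.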

Measured: AC50

C=CCc1ccc(OC)c(OC)c1
inactive: [1] | [2] | [3] | [4] | [5]

O=C(Oc1ccccc1)c1cccc(C(=O)Oc2ccccc2)c1
not listed: [9] | [10]
inactive: all other assays above

Nc1nc(=S)c2[nH]cnc2[nH]1
active: [1] 72.9 µM | [2] 74.3 µM | [6] 77 µM | [3] 37 µM | [4] 33.3 µM | [5] 35.4 µM | [7] 78.8 µM | [8] 74.5 µM
inactive: [9] | [10]

NC(=Nc1ccccc1)Nc1ccccc1
active: [3] 44.4 µM | [4] 39.1 µM | [5] 50 µM
not listed: [6] | [8]
inactive: all other assays above
